# Where a name gives a salt, the structure may show the parent alone.
# Test system: thyroid hormone receptor (endogenous TRα and TRβ)
# Set-up: species or system GH3-TRE-Luc (rat pituitary); GH3-TRE-Luc luciferase reporter, antagonist mode against 1 nM T3, loss of signal, qHTS
# Conditions: read-out: Average AC50 (uM) GH3-TRE-Antag, antagonist mode, 1 nM T3, no GH3 cytotoxicity hit
row,Structure (SMILES),AC50
1,CCN(CC)CCOCCOC(=O)C1(c2ccccc2)CCCC1 [Carbetapentane],11 µM
2,Cn1c(=O)c2[nH]c(Br)nc2n(C)c1=O [8-Bromotheophylline],24.8 µM
3,CC[C@H](C)COC(=O)/C=C/c1ccc(N=Cc2ccc(OC)cc2)cc1 [(+)-2-Methylbutyl-4-methoxybenzyladine-4'-aminocyannate],62 µM
4,COCCCOc1ccnc(C[S+]([O-])c2nc3ccccc3[nH]2)c1C (centres unmarked) [Rabeprazole sodium],51.1 µM
5,CCOC1O[C@H]([C@@H](COCc2ccccc2)OCc2ccccc2)[C@H](OCc2ccccc2)[C@H]1O (some centres unmarked) [Tribenoside],11.1 µM
6,CCCCCCCCCCCCCCCC(=O)OC[C@H](O)[C@H]1OC(=O)C(O)=C1O [Ascorbyl palmitate],> 50 µM
7,C#C[C@]1(O)CC[C@H]2[C@@H]3CCC4=CC(=O)CC[C@@H]4[C@H]3C(=C)C[C@@]21CC [Etonogestrel],19.5 µM
8,CC(C(=O)O)c1ccc2c(c1)CC(=O)c1ccccc1S2 (centres unmarked) [Zaltoprofen],29.1 µM
9,COC(=O)C(C)N(C(=O)Cc1ccccc1)c1c(C)cccc1C (centres unmarked) [Benalaxyl],> 90 µM
10,"CCCCNC1CC(C)(C)NC(C)(C)C1 [N-Butyl-2,2,6,6-tetramethylpiperidin-4-amine]",60.2 µM
11,COc1ccc2nc(NC(=O)Nc3ccccc3)sc2c1 [Frentizole],11.4 µM
12,CC(=O)[C@H]1CC[C@H]2[C@@H]3CC=C4C[C@@H](O)CC[C@]4(C)[C@H]3CC[C@]12C [Pregnenolone],11.6 µM
13,Cc1nc2ccccc2n1Cc1ccc(Cl)cc1 [Chlormidazole],5.9 µM
14,"OCC#CCO [2-Butyne-1,4-diol]",58.8 µM
15,CCCC(=O)OC[C@@H](OC(=O)CCC)[C@@H](OC(=O)CCC)[C@H](Cn1c2nc(=O)[nH]c(=O)c-2nc2cc(C)c(C)cc21)OC(=O)CCC [Riboflavin tetrabutyrate],42 µM
16,CON(C)C(=O)Nc1ccc(Cl)c(Cl)c1 [Linuron],61.4 µM
17,Nc1ccc(Oc2ccc(Cl)cc2)cc1 [4-Chloro-4'-aminodiphenyl ether],40.7 µM
18,O=C(O)c1cc(Oc2ccc(C(F)(F)F)cc2Cl)ccc1[N+](=O)[O-] [Acifluorfen],71.8 µM

row,Structure (SMILES),AC50
1,CC(Cc1ccccc1)(NC(=O)CN)c1ccccc1 (centres unmarked) [Remacemide hydrochloride],21.8 µM
2,CCOC(=O)Oc1c(OC)cc(C(=O)O[C@@H]2C[C@@H]3CN4CCc5c([nH]c6cc(OC)ccc56)[C@H]4C[C@@H]3[C@H](C(=O)OC)[C@H]2OC)cc1OC [Syrosingopine],19 µM
3,OCCCCCCCCCCCCBr [12-Bromo-1-dodecanol],85.6 µM
4,CC(C)NCC(O)COc1ccc(CCOCC2CC2)cc1 (centres unmarked) [Betaxolol],39.4 µM
5,CCN(Cc1c(F)cccc1Cl)c1c([N+](=O)[O-])cc(C(F)(F)F)cc1[N+](=O)[O-] [Flumetralin],39.8 µM
6,N#CC(c1ccc(Cl)cc1)c1c(Cl)cc(-n2ncc(=O)[nH]c2=O)cc1Cl (centres unmarked) [Diclazuril],4.7 µM
7,CCC[C@@]1(CCc2ccccc2)CC(O)=C([C@H](CC)c2cccc(NS(=O)(=O)c3ccc(C(F)(F)F)cn3)c2)C(=O)O1 [Tipranavir],36.8 µM
8,"c1ccc(-c2nc[nH]c2-c2ccccc2)cc1 [4,5-Diphenylimidazole]",24.1 µM
9,CCCCCCCCCCCCCCCCCCCCCC(=O)Nc1ccn([C@@H]2O[C@H](CO)[C@@H](O)[C@@H]2O)c(=O)n1 [Enocitabine],17.3 µM
10,Cl/C(=C\n1cncn1)c1ccc(Cl)cc1Cl [Loreclezole hydrochloride],18.3 µM
11,COC(=O)c1c(Cl)c(Cl)c(C(=O)OC)c(Cl)c1Cl [Chlorthal-dimethyl],72.5 µM
12,COC(=O)N(C(=O)N1CO[C@@]2(C(=O)OC)Cc3cc(Cl)ccc3C2=N1)c1ccc(OC(F)(F)F)cc1 [Indoxacarb],9.12 µM
13,CCCCCCCCCC=CCC1CC(=O)OC1=O (centres unmarked) [(2-Dodecenyl)succinic anhydride],74.5 µM
14,C=C(C#N)C(=O)OCC [Ethyl cyanoacrylate],> 90 µM
15,CC(C)=CCC[C@](C)(O)[C@@H]1CC=C(C)CC1 [Levomenol],38 µM
16,OCc1c[nH]c2ccccc12 [Indole-3-carbinol],58.4 µM
17,CCC(=O)NCC[C@@H]1CCc2ccc3c(c21)CCO3 [Ramelteon],39.2 µM

# From PMC6792352, “Limited Chemical Structural Diversity Found to Modulate Thyroid Hormone Receptor in the Tox21 Chemical Library” (Environmental Health Perspectives, 2019)
